Data from PubChem BioAssay AID1159580 (chemical genetic matrix, 2015).
Where “and” joins values, the source holds several entries; their conditions need not be identical. Equal entries are not always repeated. Out of some 5,500 compounds screened, about 2,000 (36%) were called active. About 18% were inconclusive and are not listed. Cut-off read from the data, not from the text of the source: active = normalized growth mostly below about 0.91 (no sharp cut-off); inconclusive = no clear call, values can overlap the other calls; inactive = mostly above about 0.92. This is one part of the list.

Assay: chemical genetic growth profiling, strain panel (AID 1159580);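 note: tested at 20 µM; growth read once vehicle control cultures reached saturation at 30 °C; 1 = growth at the plate median or of vehicle wells; lower values mean less growth of the strain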
Conditions: growth OD
[1] = S. cerevisiae deletion strains, locus YAL013W, strain DEP1, stronger effect = lower value
[2] = S. cerevisiae deletion strains, locus YBR229C, strain ROT2, stronger effect = lower value
[3] = S. cerevisiae deletion strains, locus YCL061C, strain MRC1, stronger effect = lower value
[4] = S. cerevisiae deletion strains, locus YDL101C, strain DUN1, stronger effect = lower value
[5] = S. cerevisiae deletion strains, locus YDR150W, strain NUM1, stronger effect = lower value
[6] = S. cerevisiae deletion strains, locus YEL061C, strain CIN8, stronger effect = lower value
[7] = S. cerevisiae deletion strains, locus YGR078C, strain PAC10, stronger effect = lower value
[8] = S. cerevisiae deletion strains, locus YGR229C, strain SMI1, stronger effect = lower value
[9] = S. cerevisiae deletion strains, locus YHR030C, strain SLT2, stronger effect = lower value
[10] = S. cerevisiae deletion strains, locus YHR087W, strain rtc3, stronger effect = lower value
[11] = S. cerevisiae deletion strains, locus YJR043C, strain POL32, stronger effect = lower value
[12] = S. cerevisiae deletion strains, locus YJR075W, strain HOC1, stronger effect = lower value
[13] = S. cerevisiae deletion strains, locus YLR039C, strain RIC1, stronger effect = lower value
[14] = S. cerevisiae deletion strains, locus YLR058C, strain SHM2 (second series), stronger effect = lower value
[15] = S. cerevisiae deletion strains, locus YLR085C, strain ARP6, stronger effect = lower value
[16] = S. cerevisiae deletion strains, locus YLR262C, strain YPT6, stronger effect = lower value
[17] = S. cerevisiae deletion strains, locus YML094W, strain GIM5, stronger effect = lower value
[18] = S. cerevisiae deletion strains, locus YMR219W, strain ESC1, stronger effect = lower value
[19] = S. cerevisiae deletion strains, locus YMR263W, strain SAP30, stronger effect = lower value
[20] = S. cerevisiae deletion strains, locus YNL128W, strain TEP1, stronger effect = lower value
[21] = S. cerevisiae deletion strains, locus YNL153C, strain GIM3, stronger effect = lower value
[22] = S. cerevisiae deletion strains, locus YNL298W, strain CLA4 (second series), stronger effect = lower value
[23] = S. cerevisiae deletion strains, locus YNL322C, strain KRE1, stronger effect = lower value
[24] = S. cerevisiae deletion strains, locus YNR030W, strain Alg12, stronger effect = lower value
[25] = S. cerevisiae deletion strains, locus YOL006C, strain TOP1, stronger effect = lower value
[26] = S. cerevisiae deletion strains, locus YPL055C, strain LGE1, stronger effect = lower value
[27] = S. cerevisiae deletion strains, locus YPL241C, strain CIN2, stronger effect = lower value
[28] = S. cerevisiae deletion strains, locus YPR135W, strain CTF4, stronger effect = lower value
[29] = S. cerevisiae deletion strains, locus YMR307W, strain GAS1, stronger effect = lower value
[30] = S. cerevisiae deletion strains, locus YJL187C, strain SWE1, stronger effect = lower value
[31] = S. cerevisiae strains, strain wild type, stronger effect = lower value

Measured: normalized growth

S=C(NCc1cccnc1)Nc1ccccc1Cl
inactive: [1] 0.987 | [2] 1 | [3] 0.988 | [4] 0.989 | [5] 0.953 | [6] 0.975 | [7] 0.989 | [8] 0.991 | [10] 1.01 | [11] 0.984 | [12] 1.02 | [13] 0.939 | [14] 0.987 | [16] 0.982 | [17] 0.953 | [18] 0.992 | [19] 0.968 | [20] 0.994 | [21] 0.98 | [22] 0.959 | [23] 1 | [24] 0.987 | [25] 1 | [26] 0.961 | [27] 0.97 | [28] 0.745
active: [9] 0.538 | [15] 0.584

COc1ccc(C(=O)NCc2cccnc2)cc1C(=O)NCc1cccnc1
inactive: S. cerevisiae deletion strains, locus YAL040C, strain CLN3, stronger effect = lower value 0.994 | S. cerevisiae deletion strains, locus YCL061C, strain MRC1 (second series), stronger effect = lower value 1.01 | [5] 1 | S. cerevisiae deletion strains, locus YDR363W, strain ESC2, stronger effect = lower value 1 | S. cerevisiae deletion strains, locus YER002W, strain NOP16, stronger effect = lower value 0.997 | [12] 1.02 | [29] 1.01 | [20] 1.01 | [21] 1.02 | S. cerevisiae deletion strains, locus YNL175C, strain NOP13, stronger effect = lower value 1.02 | S. cerevisiae deletion strains, locus YNL197C, strain WHI3, stronger effect = lower value 1.04 | S. cerevisiae deletion strains, locus YNL224C, strain SQS1, stronger effect = lower value 1 | S. cerevisiae deletion strains, locus YOR083W, strain WHI5 (second series), stronger effect = lower value 1.02

Cc1cccc(NC(=S)NCc2ccncc2)c1
inactive: [1] 1 | [2] 1 | [4] 0.988 | [5] 1 | [6] 1.01 | [7] 1.01 | [8] 0.992 | [9] 0.857 | [10] 0.99 | [30] 1.02 | [11] 1 | [12] 0.987 | [13] 1.01 | [14] 1.01 | [15] 0.88 | [16] 1.01 | [17] 0.974 | [18] 1.01 | [19] 0.981 | [21] 0.993 | [22] 1.01 | [23] 1.01 | [24] 1.03 | [26] 1.03 | [27] 0.998 | [28] 0.928 | [31] 0.997

S=C(NCc1ccccc1)Nc1ccc(Cl)c(Cl)c1
active: [1] 0.884 | [3] 0.866 | [6] 0.835 | [7] 0.9 | [9] 0.382 and 0.745 | S. cerevisiae deletion strains, locus YHR079C, strain IRE1, stronger effect = lower value 0.861 | [30] 0.891 | S. cerevisiae deletion strains, locus YKL190W, strain CNB1, stronger effect = lower value 0.68 | S. cerevisiae deletion strains, locus YKL203C, strain TOR2, stronger effect = lower value 0.803 | [13] 0.482 | [15] 0.332 | [16] 0.701 | [17] 0.677 | [19] 0.846 | [21] 0.907 | [22] 0.548 | [24] 0.701 | [25] 0.251 | [26] 0.689 | [27] 0.691 | [28] 0.471 | [31] 0.828
inactive: [2] 0.948 | [4] 0.935 | [5] 0.917 | S. cerevisiae deletion strains, locus YGR052W, strain FMP48, stronger effect = lower value 0.878 | S. cerevisiae deletion strains, locus YHR082C, strain KSP1, stronger effect = lower value 0.839 | [10] 0.964 | S. cerevisiae deletion strains, locus YJL095W, strain BCK1, stronger effect = lower value 0.841 | [11] 0.978 | S. cerevisiae deletion strains, locus YJR066W, strain TOR1, stronger effect = lower value 0.845 | [12] 0.897 | S. cerevisiae deletion strains, locus YKL171W, strain NNK1, stronger effect = lower value 0.807 | [14] 0.938 | S. cerevisiae deletion strains, locus YLR113W, strain HOG1, stronger effect = lower value 1.06 | [18] 0.962 | S. cerevisiae deletion strains, locus YNL183C, strain NPR1, stronger effect = lower value 0.846 | S. cerevisiae deletion strains, locus YNL207W, strain RIO2, stronger effect = lower value 0.829 | [23] 0.977 | S. cerevisiae deletion strains, locus YOR119C, strain RIO1, stronger effect = lower value 0.77 | S. cerevisiae deletion strains, locus YOR231W, strain MKK1, stronger effect = lower value 0.862 | S. cerevisiae deletion strains, locus YPL256C, strain CLN2, stronger effect = lower value 0.916

O=C(Nc1ccc(Cl)c(Cl)c1)c1ccccc1
active: [1] 0.885 | [2] 0.892 | [6] 0.813 | [7] 0.84 | [9] 0.579 | [10] 0.846 | [11] 0.906 | [12] 0.771 | [13] 0.271 | [14] 0.876 | [15] 0.504 | [16] 0.318 | [17] 0.797 | [18] 0.895 | [29] 0.453 | [22] 0.747 | [23] 0.8 | [24] 0.761 | [26] 0.754 | [27] 0.754 | [28] 0.406 | [31] 0.908
inactive: [4] 0.931 | [5] 0.889 | [20] 0.933 | [21] 0.942
